The values below come from PubChem BioAssay (EPA / NIEHS).

The nature of experiment [1]: APR_HepG2_CellCycleArrest_24hr: Apredica 24-hour HepG2 Assay for Cell Cycle Arrest (AID 2282905).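 Note: cell cycle arrest scored as ratio of 2N to 4N nuclear DNA content.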 The following applies: imaging, actives raise or lower the signal. In outline:
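Compounds at 0.39–200 uM (0.5% DMSO) for 24 h, then fixed and Hoechst 33342 stained. Cell-cycle analysis of nuclear DNA content by high-content imaging, fitted bidirectionally versus DMSO.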

The nature of experiment [2]: APR_HepG2_NuclearSize_24hr: Apredica 24-hour HepG2 Assay for Nuclear Size (AID 2282907). The following applies: high-content imaging, actives raise or lower the signal. Put shortly:
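HepG2 cells exposed 24 h to compounds at 0.39–200 uM (0.5% DMSO), fixed, Hoechst 33342 stained and imaged at 20x; nuclear diameter measured by automated image analysis, fitted bidirectionally against DMSO controls.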

The nature of experiment [3]: APR_HepG2_CellLoss_24hr: Apredica 24-hour HepG2 Assay for Cell Loss (AID 2282908).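 For AC50: fit in both directions so a hit may be cell loss or gain.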 The conditions noted are these: high-content imaging. Put shortly:
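HepG2 cells exposed 24 hr to 0.39–200 uM compound in duplicate at 0.5% v/v final DMSO. Cells fixed in 3.7% formaldehyde and Hoechst 33342-stained. Cell number came from nuclear imaging at 20x. Bidirectional fit versus DMSO.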

Experiment [4] can be described thus: APR_HepG2_MicrotubuleCSK_24hr: Apredica 24-hour HepG2 Assay for Microtubule CSK Stabilty (AID 2282909). The following applies: HepG2 microtubule cytoskeleton imaging, actives raise or lower the signal. In outline:
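HepG2 cells were treated 24 hr with compound at 0.39–200 uM in duplicate (0.5% DMSO final), then fixed and permeabilized. Alpha-tubulin immunofluorescence was imaged by high-content microscopy, with bidirectional fitting against DMSO and taxol as positive control.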

Experiment [5] is described as follows: APR_HepG2_MitoticArrest_24hr: Apredica 24-hour HepG2 Assay for Mitotic Arrest (AID 2282910). The conditions noted are these: high-content imaging, actives raise or lower the signal. Put shortly:
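Compounds are dosed onto HepG2 cells across ten concentrations up to 200 uM for 24 hr. Cells are then fixed in 3.7% formaldehyde, permeabilised, and labelled for phospho-histone H3 and nuclei; images are scored by cell cycle analysis and fitted bidirectionally relative to DMSO.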

Experiment [6] is described as follows: APR_HepG2_MitoMembPot_24hr: Apredica 24-hour HepG2 Assay for Mitochondrial Membrane Potential (AID 2282911). The conditions noted are these: imaging, actives raise or lower the signal. Put shortly:
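HepG2, 24 hr dosing, 10 concentrations 0.39–200 uM, 0.5% DMSO final. Live-cell MitoTracker Red CMXRos 250 nM 30 min, then 3.7% formaldehyde fix. HCS fluorescence imaging, 20x; bidirectional fit vs DMSO baseline.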

Experiment [7] in a line: APR_HepG2_MitoMass_24hr: Apredica 24-hour HepG2 Assay for Mitochondrial Mass (AID 2282912). The following applies: high-content imaging, actives raise or lower the signal. Put shortly:
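HepG2 cells exposed 24 hr to 0.39–200 uM compound, 0.5% v/v DMSO, in duplicate. Stained before fixation with 250 nM MitoTracker Red CMXRos for 30 min, then imaged at 20x with Hoechst nuclei. Fitted in both directions against DMSO.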

A short description of experiment [8]: APR_HepG2_p53Act_24hr: Apredica 24-hour HepG2 Assay for p53 Activation (AID 2282913).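 Note: p53 protein immunofluorescence averaged per cell in HepG2 with Hoechst nuclei.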 The conditions noted are these: high-content imaging, actives raise or lower the signal. Put shortly: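 Read-out: Cy5 immunofluorescence for p53 in fixed, permeabilized HepG2, imaged by HCS with Hoechst-defined nuclei. Dosing was 24 hr at 0.39–200 uM in 0.5% DMSO. Curves were fitted bidirectionally relative to DMSO.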

Experiment [9] in a line: APR_HepG2_CellLoss_72hr: Apredica 72-hour HepG2 Assay for Cell Loss (AID 2282915). The conditions noted are these: high-content imaging. Put shortly:
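Cell number comes from Hoechst 33342-labelled nuclei, imaged at 20x after 3.7% formaldehyde fixation. Dosing was 0.39–200 uM, ten concentrations in duplicate, 0.5% DMSO final, for 72 h. Bidirectional fit relative to DMSO baseline.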

Experiment [10] is described as follows: APR_HepG2_P-H2AX_72hr: Apredica 72-hour HepG2 Assay for H2AX Phosphorylation (AID 2282916).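 Note: phospho-histone H2A.x immunostain intensity per cell marking DNA damage.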 The conditions noted are these: imaging, actives raise or lower the signal. Put shortly:
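HepG2 cells treated 72 h at 0.39–200 uM, 0.5% DMSO final, duplicates. Formaldehyde-fixed, Triton-permeabilised, immunostained for phospho-H2A.x with Hoechst; fluorescence imaged at 20x, bidirectional fit versus DMSO.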

Experiment [11] is described as follows: APR_HepG2_MitoMembPot_72hr: Apredica 72-hour HepG2 Assay for Mitochondrial Membrane Potential (AID 2282917). The conditions noted are these: imaging, actives raise or lower the signal. In outline:
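Membrane potential read by MitoTracker Red CMXRos (250 nM, 30 min, pre-fixation) fluorescence imaging of HepG2 after 72 hr exposure. Ten concentrations, 0.39–200 uM, duplicate wells, 0.5% DMSO; fitted in both directions against DMSO baseline.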

Experiment [12] in a line: APR_HepG2_MitoticArrest_72hr: Apredica 72-hour HepG2 Assay for Mitotic Arrest (AID 2282918). The conditions noted are these: high-content imaging, actives raise or lower the signal. In outline: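 HepG2, 72 hr exposure, 0.39–200 uM in duplicate, 0.5% v/v DMSO final. Formaldehyde-fixed, Triton-permeabilized, anti-phospho-histone H3/FITC plus Hoechst. ArrayScan imaging at 20x; curves fit bidirectionally against DMSO baseline.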

Experiment [13] can be described thus: APR_HepG2_P-H2AX_24hr: Apredica 24-hour HepG2 Assay for H2AX Phosphorylation (AID 2282920). The following applies: high-content imaging, actives raise or lower the signal. In outline:
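HCS fluorescence imaging of phospho-H2A.x immunostain (with Hoechst 33342 nuclear counterstain) in HepG2 after 24 hr compound exposure; 10 concentrations, 0.39–200 uM, duplicate wells, 0.5% v/v DMSO. Gain or loss of signal fitted relative to DMSO baseline.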

Experiment [14] is described as follows: APR_HepG2_StressKinase_72hr: Apredica 72-hour HepG2 Assay for Stress Kinase (AID 2282921). The following applies: HepG2 stress kinase (phospho-c-Jun) imaging, actives raise or lower the signal. Put shortly:
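HepG2 cells treated 72 hr with 0.39–200 uM compound, 0.5% v/v DMSO, duplicate wells. After formaldehyde fixation and Triton permeabilization, stained with anti-phospho-c-Jun (1:500) and Cy3 secondary, imaged at 20x. Fitted in both directions against DMSO.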

Experiment [15] is described as follows: APR_HepG2_StressKinase_24hr: Apredica 24-hour HepG2 Assay for Stress Kinase (AID 2282922). The following applies: HepG2 stress kinase (phospho-c-Jun) imaging, actives raise or lower the signal. Put shortly: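 HepG2, 24 hr dosing, 0.39–200 uM in duplicate, 0.5% DMSO; formaldehyde fix (3.7%), 0.5% Triton X-100; anti-phospho-c-Jun + Cy3 secondary, Hoechst counterstain; ArrayScan imaging; bidirectional curve fit vs DMSO baseline.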

Experiment [16] in a line: APR_HepG2_p53Act_72hr: Apredica 72-hour HepG2 Assay for p53 Activation (AID 2282923).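 Note: average cellular p53 protein immunofluorescence intensity in HepG2 cells.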 The conditions noted are these: high-content imaging, actives raise or lower the signal. Put shortly:
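HepG2 cells exposed 72 h to 0.39–200 uM in 0.5% DMSO, duplicates. Fixed, permeabilized cells immunostained for p53 (Cy5) with Hoechst; imaged at 20x, fluorescence analyzed bidirectionally against DMSO.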

Experiment [17] in a line: APR_HepG2_MitoMass_72hr: Apredica 72-hour HepG2 Assay for Mitochondrial Mass (AID 2282924).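 Note: MitoTracker Red CMXRos stain intensity per cell imaged as mitochondrial mass.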 The following applies: high-content imaging, actives raise or lower the signal. In outline:
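HepG2, 72 hr cmpd, 10 conc 0.39–200 uM in dup, DMSO 0.5% v/v. MitoTracker Red CMXRos 250 nM 30 min pre-fix; formaldehyde 3.7% fix 30 min RT. HCS imaging, gain/loss fit vs DMSO.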

Experiment [18] can be described thus: APR_HepG2_NuclearSize_72hr: Apredica 72-hour HepG2 Assay for Nuclear Size (AID 2282925). The following applies: high-content imaging, actives raise or lower the signal. Put shortly:
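HepG2; cpd 0.39–200 uM, 10 conc, duplicate; 72 h; DMSO 0.5% v/v; fix 3.7% formaldehyde 30 min RT; Triton permeabilization; Hoechst 2 ug/mL; HCS imaging 20x; nuclear diameter; gain/loss fit vs DMSO.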

Experiment [19] in a line: APR_HepG2_MicrotubuleCSK_72hr: Apredica 72-hour HepG2 Assay for Microtubule CSK Stabilty (AID 2282919). The following applies: HepG2 microtubule cytoskeleton, high-content imaging, actives raise or lower the signal. In outline:
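Read-out is tubulin fluorescence intensity from high-content imaging of HepG2 cells, with nuclei identified by Hoechst 33342. Treatment lasts 72 h at 0.39–200 uM, and curves are fitted bidirectionally against the DMSO negative control.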

Activity calls are given as the source filed them. Rule for the calls: active = hit-call score of the fitted dose curve at least 0.9, where 1 is the maximum; inactive = score below 0.9.

In the case of `O=C1CCCO1`, the compound was classed as inactive in [1], in experiment [2], in experiment [3], in experiment [4], in experiment [5] and in experiment [6]. Moreover, the call in experiment [7], in [8], in [9], in experiment [10], in experiment [11] and in [12] was inactive. Also, the outcome in experiment [13], in experiment [14], in experiment [15], in experiment [16], in experiment [17] and in experiment [18] was inactive.
Consider `CC(C)N(Cc1ccccc1)C(=O)C(C)(C)C`, for which the compound was classed as inactive in [1], in experiment [2], in [3], in experiment [4], in [5] and in experiment [6]. For the same compound, the call in experiment [7], in experiment [8], in [9], in experiment [10], in experiment [11] and in experiment [12] was inactive. For the same compound, the outcome in [13], in experiment [14], in experiment [15], in experiment [16], in experiment [17] and in [18] was inactive.
Regarding `Cc1cc(N=Nc2ccccc2C)ccc1N`, the AC50 in experiment [1] is 100 µM (active); in [3] it was 70 µM (active); in experiment [5] it was 87.6 µM (active); in experiment [6], 101 µM (active); in experiment [7], 121 µM (active); in experiment [9] it was 43.1 µM (active). In addition, the AC50 was 100 µM (active) in [13], 100 µM (active) in experiment [15], 2.34 µM (active) in experiment [16] and 56.3 µM (active) in experiment [18]. Besides, the compound was called inactive in experiment [2], in [4], in experiment [8], in [10], in experiment [11] and in [12]. Also, the compound was classed as inactive in [14] and in [17].
On to `C[C@]12C=CC3=C4CCC(=O)C=C4CC[C@H]3[C@@H]1CC[C@@H]2O`, for which the compound was classed as inactive in experiment [1], in experiment [2], in experiment [4], in [6], in experiment [7] and in experiment [10]. Besides, the compound was classed as inactive in experiment [11], in experiment [19], in [13], in experiment [14], in experiment [15] and in [17]. Further, in [18], the result was inactive. The AC50 in [3] was 26.1 µM (active); in experiment [5], 32.7 µM (active); in [9] it was 21.7 µM (active); in [12] it was 20.8 µM (active).

As a reminder, the AC50 is the midpoint of the concentration-response curve, whichever way the signal moves.
